12 compounds from PubChem BioAssay (NCI) can be followed below.

About 83,000 compounds went through this panel and 20% of them were active in at least one assay; those are over-represented in the sample as a whole.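 How to read the values: 0–100, growth inhibition (40 = 60% inhibited); 0, no net growth; -100 to 0, cell death (-40 = 40% of starting cells died; -100 = all dead).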 Active and inactive are the calls of the source. The calls were made as follows: active = growth percent below 10; inactive = the rest.

Test systems include NCI-H226 lung; NCI-H322M lung; HOP-62 NSCLC; NCI-H460 lung; HOP-92 NSCLC; NCI-H522 lung; A549/ATCC NSCLC; 786-0 renal; COLO 205 colon.
Holding throughout (assay): NCI-60 one-dose screen, 48 h (100 = growth as untreated, 0 = no growth, -100 = all killed)
Common to all, as to details: 10 µM unless noted

On to `Cn1ccnc1C(=O)/C=C/c1ccc(CC(=O)NC2CCCCC2)cc1`, for which the growth was 92.8% (inactive) with NCI-H226 lung; 61% (inactive) with NCI-H322M lung; 56% (inactive) in the test on HOP-62 NSCLC; 26% (inactive) in the test with NCI-H460 lung; 75% (inactive) in the test with HOP-92 NSCLC; 52.1% (inactive) with NCI-H522 lung. For the same compound, the figures for the growth in the test with A549/ATCC NSCLC, in the test on 786-0 renal and in the test on COLO 205 colon were 64.1% (inactive), 71.3% (inactive) and 67.9% (inactive), respectively.

For the compound `Cn1cc(-c2nc(-c3c[nH]c4c(Cl)nccc34)cs2)c2cc(Br)ccc21`, the growth in the test with NCI-H226 lung was 81.4% (inactive); in the test with NCI-H322M lung it was 93.2% (inactive); in the test with HOP-62 NSCLC, 82% (inactive); in the test with NCI-H460 lung, 80.2% (inactive); in the test on HOP-92 NSCLC, 91.2% (inactive); in the test with NCI-H522 lung, 78.7% (inactive). Moreover, the growth with A549/ATCC NSCLC is 66.6% (inactive); with 786-0 renal, 84.6% (inactive).

As to `CC1=CCC(OC(=O)C(C)(O)CCC(O)(C(=O)OC2(C)C=CC(O)(C(C)C)CC2)C(C)C)(C(C)C)CC1` (configuration not stated), the growth in the test on NCI-H226 lung was 106% (inactive); with NCI-H322M lung it was 99.1% (inactive); with HOP-62 NSCLC, 99.8% (inactive); with NCI-H460 lung, 111% (inactive); in the test with HOP-92 NSCLC, 109% (inactive); in the test on NCI-H522 lung, 93.7% (inactive). Further, the growth in the test with A549/ATCC NSCLC is 101% (inactive); in the test with 786-0 renal, 100% (inactive); in the test on COLO 205 colon, 116% (inactive).

On to `CC(=O)Nc1ccc(-c2ccc3c(c2)NC(=O)/C3=C\c2ccc[nH]2)cc1`, for which the growth in the test on NCI-H226 lung is 85.8% (inactive); in the test on NCI-H322M lung it was 64.5% (inactive); in the test on HOP-62 NSCLC, 95.7% (inactive); with NCI-H460 lung it was 50.1% (inactive); in the test on HOP-92 NSCLC, 130% (inactive); with NCI-H522 lung it was 59.3% (inactive). Besides, the results for the growth with A549/ATCC NSCLC, with 786-0 renal and in the test on COLO 205 colon were 92.4% (inactive), 99.3% (inactive) and 139% (inactive), respectively.

Consider `O=S(=O)(NCCNc1nccc(-c2c(-c3cccc(F)c3)nc3sccn23)n1)c1ccccc1`, for which the growth in the test on NCI-H226 lung was 34.5% (inactive); in the test on NCI-H322M lung, 51.5% (inactive); in the test with HOP-62 NSCLC, 60.2% (inactive); in the test on NCI-H460 lung, 25.9% (inactive); in the test with HOP-92 NSCLC, 51.5% (inactive); in the test on NCI-H522 lung it was 43.7% (inactive). Also, the growth with A549/ATCC NSCLC was 25.2% (inactive); with 786-0 renal, 47.4% (inactive); in the test with COLO 205 colon, 24.2% (inactive).

Take `O=C(/C(=C/c1ccc([N+](=O)[O-])cc1)SCc1ccc(F)cc1)c1ccc(F)cc1`: the growth in the test with NCI-H226 lung was 86.9% (inactive); with NCI-H322M lung it was 85.9% (inactive); with HOP-62 NSCLC, 93.6% (inactive); with NCI-H460 lung, 90.7% (inactive); in the test with HOP-92 NSCLC it was 90.2% (inactive); in the test with NCI-H522 lung it was 52.2% (inactive). The growth in the test on A549/ATCC NSCLC was 91.4% (inactive); with 786-0 renal, 78.7% (inactive); in the test on COLO 205 colon, 94.7% (inactive).

Regarding `Cc1cnc(C(=O)Nc2nc3ccc(S(=O)(=O)Nc4ccc(C(C)(C)C)cc4)cc3[nH]2)cn1`, the growth was 31.3% (inactive) in the test with NCI-H226 lung; 41.6% (inactive) with NCI-H322M lung; 42.5% (inactive) in the test on HOP-62 NSCLC; 1.67% (active) with NCI-H460 lung; 37.4% (inactive) in the test with HOP-92 NSCLC; 24.4% (inactive) in the test on NCI-H522 lung. In addition, the growth is 21.6% (inactive) with A549/ATCC NSCLC, 22.7% (inactive) in the test with 786-0 renal and 6.64% (active) with COLO 205 colon.

`Cc1cc2c(c(C)c1Cl)C(=O)/C(=C/c1ccc(O)c(O)c1)O2`: the growth with NCI-H226 lung is 92.9% (inactive); in the test on NCI-H322M lung, 104% (inactive); in the test on HOP-62 NSCLC it was 90.5% (inactive); in the test on NCI-H460 lung, 99.9% (inactive); in the test with HOP-92 NSCLC, 90.2% (inactive); in the test with NCI-H522 lung it was 87.3% (inactive). For the same compound, the growth with A549/ATCC NSCLC is 97.8% (inactive); in the test with 786-0 renal, 107% (inactive); with COLO 205 colon, 114% (inactive).

Take `CC1(C)CC[C@]2(C(=O)O)CC[C@]3(C)C(=CC[C@@H]4[C@@]5(C)Cc6c([nH]c7ccccc67)C(C)(C)[C@@H]5CC[C@]43C)[C@@H]2C1`: the growth in the test with NCI-H226 lung was 48.9% (inactive); with NCI-H322M lung, 27.3% (inactive); with HOP-62 NSCLC, 28.2% (inactive); with NCI-H460 lung, 16.7% (inactive); in the test with HOP-92 NSCLC, 60.3% (inactive); in the test with NCI-H522 lung, 31.5% (inactive). In addition, the growth in the test on A549/ATCC NSCLC is 17.8% (inactive); in the test with 786-0 renal, 37.7% (inactive); in the test with COLO 205 colon, -15.5% (active).

For `CCCCCC(=O)Oc1ccc(/C(=C(\C)c2ccccc2)c2ccc(OCCN3CCCCC3)cc2)cc1`, the growth in the test on NCI-H226 lung is 93.5% (inactive); in the test with NCI-H322M lung it was 83.8% (inactive); with HOP-62 NSCLC, 87.7% (inactive); in the test on NCI-H460 lung it was 82.1% (inactive); with HOP-92 NSCLC, 91.2% (inactive); in the test on NCI-H522 lung, 70.1% (inactive). In addition, the growth in the test with A549/ATCC NSCLC is 77.5% (inactive); in the test with 786-0 renal it was 69.9% (inactive); with COLO 205 colon, 34.4% (inactive).

For the compound `CN[C@@H](C)C(=O)N[C@H]1CCS[C@H]2CC(C)(C)[C@@H](C(=O)N[C@H]3c4ccccc4C[C@H]3OCC#CC#CCO[C@@H]3Cc4ccccc4[C@@H]3NC(=O)[C@H]3N4C(=O)[C@@H](NC(=O)[C@H](C)NC)CCS[C@H]4CC3(C)C)N2C1=O`, the growth in the test on NCI-H226 lung was 129% (inactive); with NCI-H322M lung it was 92.4% (inactive); with HOP-62 NSCLC it was 66.8% (inactive); in the test on NCI-H460 lung, 114% (inactive); in the test with HOP-92 NSCLC it was 79.4% (inactive); in the test on NCI-H522 lung, 56.9% (inactive). For the same compound, the growth is 95.3% (inactive) with A549/ATCC NSCLC, 99.2% (inactive) in the test with 786-0 renal and 103% (inactive) with COLO 205 colon.

For the compound `S=c1cc(S)c2cc(Br)ccc2[nH]1`, the growth was 83.9% (inactive) with NCI-H226 lung; 91.1% (inactive) in the test on NCI-H322M lung; 85.9% (inactive) in the test with HOP-62 NSCLC; 99.4% (inactive) in the test on NCI-H460 lung; 88.5% (inactive) in the test on HOP-92 NSCLC; 68.1% (inactive) in the test on NCI-H522 lung. The growth in the test on A549/ATCC NSCLC was 89.5% (inactive); in the test with 786-0 renal, 104% (inactive); in the test with COLO 205 colon, 98.8% (inactive).
